A selection: hits, their analogues and other compounds. The true share with any hit is near 11%.
NS1 function inh: influenza NS1 inhibition; Potency, µM (doses to about 46.1 µM); actives 0.4% (n = 270,000); calls by dose curve; further: actives are rising curves; nearly all actives have a fitted effect of over 50% in size
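S. cerevisiae expressing influenza A NS1, grown in glucose, washed, then diluted 1:100 into pH 6.0 -URA galactose medium with 23 nl compound. Growth recovery read as OD600; NS1-free strain serves as control.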
Pf growth 48h: P. falciparum growth inhibition at 48 hours (one generation); P. falciparum luciferase growth in erythrocytes, 48 h; Potency, µM (doses to about 28.7 µM), usual class: inhibitors; actives 5.9% (n = 310,000); AID 504832
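Compounds are pin-transferred into medium, infected erythrocytes (2% hematocrit, 0.1% parasitemia final) are added, and plates sit one parasite generation at 37 C in 5% CO2. Detection reagent is then added and luminescence measured.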
Sm TGR inh: inhibitors of Schistosoma mansoni thioredoxin glutathione reductase. Potency, µM (doses to about 114 µM), actives largely listed as inhibitors. purified TGR, DTNB reduction, TNB absorbance 405 nm. AID 485364. actives 3% (n = 360,000); further: nearly all actives have a fitted effect of over 60% in size
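Kinetic colorimetric format: TGR-catalysed, NADPH-driven DTNB reduction monitored via TNB absorbance. Enzyme dispensed at 20 nM; compound exposure 15 min at room temperature before reaction start.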
AMA1-RON2 inh: disrupts binding of P. falciparum AMA1 to RON2; AlphaScreen AMA1-biotinylated RON2 peptide binding; Potency, µM (highest dose often 58.2 µM), actives largely listed as inhibitors; actives 0.2% (n = 360,000); AID 720542; further: nearly all actives have a fitted effect of over 45% in size
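AMA1 (3D7) with his tag at 25 nM final met compounds first, then biotinylated RON2 peptide at 25 nM; detection used donor plus acceptor beads, 10 µg/mL apiece, read by AlphaScreen after 30 min at room temperature.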
Pf growth 96h: inhibits malaria parasite growth, 96 h; P. falciparum luciferase reporter growth, 96 h; Potency, µM (titrated, usually from 28.7 µM), hits mostly inhibitors; actives 6.9% (n = 320,000); AID 504834
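Two parasite generations (96 h, 37 C, 5% CO2) of compound exposure in infected erythrocytes (0.05% parasitemia, 2% hematocrit). Luciferase-reporter P. falciparum; decreased luminescence indicates inhibited growth, aimed at apicoplast-acting delayed death.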
Numbers stand for hits; [ ] = dose if it differs, or a comment. Unless noted, the call rests on the fitted dose curve; in most records, active means well fitted curve in the direction sought with a large enough effect; inconclusive means small, poorly fitted or top-dose-only effect, or another doubt; inactive means no such curve, though single readings can be large; an effect the other way counts as inactive or inconclusive.

How did O=C(Nc1ncn[nH]1)c1cc(S(=O)(=O)Nc2cccc(C(F)(F)F)c2)ccc1Cl do in these assays?
NS1 function inh: inactive; Pf growth 48h: inactive; Sm TGR inh: inactive; AMA1-RON2 inh: inactive; Pf growth 96h: inactive

What do the screens show for `Cc1noc(C)c1-c1ccc(C(=O)NC2CCCCC2)c2occc12`?
AMA1-RON2 inh: inactive

How did COc1cc2c3c(c1OC)C1(C=CC(=O)C=C1)CC3N(C(=O)c1ccccc1)CC2 (stereo not given) do in these assays?
NS1 function inh: inactive; Pf growth 48h: inconclusive; Sm TGR inh: inactive; AMA1-RON2 inh: inactive; Pf growth 96h: inconclusive

What do the screens show for `CC(=O)NS(=O)(=O)c1ccc(NC(=O)c2cccc(S(=O)(=O)N3CCc4ccccc43)c2)cc1`?
NS1 function inh: inactive; Pf growth 48h: inactive; Sm TGR inh: inactive; AMA1-RON2 inh: inactive; Pf growth 96h: inactive

How did Fc1cccc(Cl)c1CN1CCN(c2nc3ccccc3s2)CC1 do in these assays?
NS1 function inh: inactive; Pf growth 48h: inactive; Sm TGR inh: inactive; AMA1-RON2 inh: inactive; Pf growth 96h: inactive

Results for Cc1ccc(S(=O)(=O)N2CCC(=O)N(C(COCc3cccc(C)c3)Cc3ccccc3)CC2)cc1 (stereo not given) ?
NS1 function inh: inactive; Pf growth 48h: inconclusive; Sm TGR inh: inactive; AMA1-RON2 inh: inactive; Pf growth 96h: 9.3µM

How did CC(NC(=O)c1cc([N+](=O)[O-])cc([N+](=O)[O-])c1)c1ccc(-n2ccnc2)cc1 (stereo not given) do in these assays?
NS1 function inh: inconclusive; Pf growth 48h: 1.47µM; Sm TGR inh: inactive; AMA1-RON2 inh: inactive; Pf growth 96h: 0.928µM

How did CCN(CC)C(=O)c1sc2c(c1C)c(=O)n(-c1ccc(C)c(C)c1)c(=O)n2Cc1cccc(Cl)c1 do in these assays?
Sm TGR inh: inactive

How did CC(=O)c1ccc(N2CCN(c3ccnc4cc(Cl)ccc34)CC2)cc1 do in these assays?
NS1 function inh: inactive; Pf growth 48h: 10.4µM; Sm TGR inh: inactive; AMA1-RON2 inh: inactive; Pf growth 96h: 6.57µM

How did O=c1c2cc([N+](=O)[O-])ccc2sn1-c1ccccc1 do in these assays?
AMA1-RON2 inh: inactive

What do the screens show for `N#C/C(=C\c1ccc(N2CCOCC2)o1)c1ccccc1`?
NS1 function inh: inactive; Pf growth 48h: inactive; Sm TGR inh: 1.12µM; AMA1-RON2 inh: inactive; Pf growth 96h: inactive

How did O=C(NCCN1CCCC1)c1ccc2c(c1)N(Cc1ccc(F)cc1)C(=O)c1ccccc1S2=O (stereo not given) do in these assays?
NS1 function inh: inactive; Pf growth 48h: 12µM; Sm TGR inh: inactive; AMA1-RON2 inh: inactive; Pf growth 96h: inconclusive

What do the screens show for `CCc1ccc(NC(=O)CSc2nc(=O)n(CCCN3CCOCC3)c3c2CCCC3)cc1`?
Pf growth 48h: 9.3µM; Sm TGR inh: inactive; AMA1-RON2 inh: inactive; Pf growth 96h: inconclusive

What do the screens show for `O=c1[nH]c(=O)n(Cc2ccccc2)c2nc(-c3ccc(Oc4ccc(F)cc4)c([N+](=O)[O-])c3)n(CCO)c12`?
NS1 function inh: inactive; Pf growth 48h: 13µM; Sm TGR inh: inactive; AMA1-RON2 inh: inactive; Pf growth 96h: inconclusive

Results for COc1ccc(-c2cc(C(=O)Nc3ccccc3O)c3ccccc3n2)cc1OC ?
NS1 function inh: inactive; Pf growth 48h: inconclusive; Sm TGR inh: inactive; AMA1-RON2 inh: inactive; Pf growth 96h: inactive

How did CC1CC(C)CN(C(=O)c2cccc(N3C(=O)c4ccccc4C3=O)c2)C1 (stereo not given) do in these assays?
Pf growth 48h: inactive; Sm TGR inh: inactive; AMA1-RON2 inh: inactive; Pf growth 96h: inconclusive

How did COc1ccc(-n2ccn3c(CCC(=O)N4CCN(c5cccc(C)c5C)CC4)nnc3c2=O)cc1 do in these assays?
NS1 function inh: inactive; Pf growth 48h: inconclusive; Sm TGR inh: inactive; AMA1-RON2 inh: inactive; Pf growth 96h: inconclusive

What do the screens show for `c1ccc(N2OCC3Cn4c(nc5ccccc54)C32)cc1` (stereo not given)?
NS1 function inh: inactive; Pf growth 48h: inactive; Sm TGR inh: inconclusive; AMA1-RON2 inh: inactive; Pf growth 96h: inactive

Results for COc1ccc(NC(=O)c2sc3nc(N4CCCC4)c4c(c3c2N)CC(C)(C)OC4)cc1 ?
NS1 function inh: inactive; Pf growth 48h: 13µM; Sm TGR inh: inactive; AMA1-RON2 inh: inactive; Pf growth 96h: 12µM

What do the screens show for `O=C(O)c1ccc2nc(-c3ccco3)c(-c3ccco3)nc2c1`?
NS1 function inh: inactive; Pf growth 48h: inactive; Sm TGR inh: 0.5µM; AMA1-RON2 inh: inactive; Pf growth 96h: inactive

How did CC(OC(=O)C1CCC1)C(=O)Nc1cc(Cl)cc(Cl)c1 (stereo not given) do in these assays?
Pf growth 48h: inactive; Sm TGR inh: inactive; AMA1-RON2 inh: inactive; Pf growth 96h: inactive

How did Cc1cccc(NC(=O)CSc2nc3ccccc3c(=O)n2C)c1 do in these assays?
NS1 function inh: inactive; Pf growth 48h: 15µM; Sm TGR inh: inactive; AMA1-RON2 inh: inactive; Pf growth 96h: inconclusive
